Source: PubChem BioAssay (National Center for Advancing Translational Sciences (NCATS))
D3 ag: activates the human D3 dopamine receptor. D3R DiscoveRx beta-arrestin cells, luminescence, 90 min. max activation, %. hit rate 0.58% among 410,000. AID 652048; in the data active means max activation above about 30%; further: 0% is about no effect
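Cells at 1500/well, incubated overnight, then treated with pinned compounds (dopamine as control) for 90 min at 37 degrees C. DiscoveRx reagent added for 30 - 60 minutes at room temperature; luminescence read.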
DRD3 antagonist: blocks the human D3 dopamine receptor; P35462; D3R cells, DiscoveRx beta-arrestin luminescence, antagonist mode; hits give low values; max response, negative = inhibition, %; hit rate 2.5% among 360,000; AID 652054; in the data active means max response below about -50%; inconclusive means no clear call, values can overlap the other calls; further: on the % scale 0 is the no-effect control and ±100 the full control effect
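Cells plated overnight at 1500 cells/well, then exposed to library compounds with dopamine controls for 90 minutes at 37 degrees C. DiscoveRx reagent added for 30–60 minutes at room temperature; luminescence read, quantitative HTS format.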
D1 antag: antagonists of human D1 dopamine receptor; activity change, negative = inhibition, % at 10 µM; P21728; HEK293 TREx D1 cells, calcium flux, dopamine EC80; hits give low values; hit rate 3.2% among 360,000; in the data active means activity change below about -30%; further: on the % scale 0 is the no-effect control and ±100 the full control effect
Target sequence (P21728 whole entry, looked up): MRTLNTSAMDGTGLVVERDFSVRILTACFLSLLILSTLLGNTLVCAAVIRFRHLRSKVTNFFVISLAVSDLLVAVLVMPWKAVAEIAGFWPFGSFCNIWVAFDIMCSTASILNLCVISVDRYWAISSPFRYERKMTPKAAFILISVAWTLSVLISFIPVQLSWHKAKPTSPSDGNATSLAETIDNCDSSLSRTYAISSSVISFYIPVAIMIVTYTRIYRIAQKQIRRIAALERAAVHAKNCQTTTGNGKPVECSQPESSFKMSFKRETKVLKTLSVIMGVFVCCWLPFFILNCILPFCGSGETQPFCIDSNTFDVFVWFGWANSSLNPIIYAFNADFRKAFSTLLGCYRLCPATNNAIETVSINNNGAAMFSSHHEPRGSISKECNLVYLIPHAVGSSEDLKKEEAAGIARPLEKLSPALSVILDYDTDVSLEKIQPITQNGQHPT
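Inducible Hek293 Trex D1 cells (tetracycline, overnight, 30 C). Calcium dye 30–90 min RT. Antagonist mode: EC80 dopamine added after 180 s compound read.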
D1 PAM: potentiators of human D1 dopamine receptor | P21728 | HEK293 TREx D1 cells, calcium flux, dopamine EC20 potentiation | potentiation, % at 10 µM | hit rate 0.036% among 360,000 | AID 504651; in the data active means potentiation above about 30%; further: 0% is about no effect
D1 ag: human D1 receptor agonism; HEK293 T-REx D1 cells, calcium flux, agonist mode; activation, % at 2 µM; hit rate 1% among 360,000; AID 504660; in the data active means activation above about 30%; further: 0% is about no effect
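Tetracycline-induced HEK293 TREx D1 cells, force-coupled to calcium signalling, were dye-loaded with a no-wash calcium kit. Compound was pin-added after a 10 s baseline. Fluorescence was read kinetically at 1 cycle/s for 180 s, with calcium rises flagged as agonism.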
* hit, by the source's call; ? = inconclusive; nt = not tested or not shown; ! = not active in a repeat. Rows were chosen to be rich in hits. Some 6% of all compounds tested hit in one or more screens of this group.

SMILES | D3 ag | DRD3 antagonist | D1 antag | D1 PAM | D1 ag
CCCCOc1ccc(CSc2nc(C)[nH]c2[N+](=O)[O-])cc1[N+](=O)[O-] | -3 | 0 | -31* | -7 | 12
CCOC(=O)c1cc(-c2ccccc2)n(CCCC(=O)Nc2ccc(C)c(C)c2)c1C | -1 | nt | -48* | -9 | 6
O=C(NCCCN1CCN(c2ccccc2F)CC1)C1CCN(S(=O)(=O)c2cccs2)CC1 | 0 | ? | -29 | -10 | 6
Cc1ccc(C)c(NC(=O)CSc2ncc3c(n2)-c2ccc(Cl)cc2N(C)S3(=O)=O)c1 | 8 | nt | -5 | 2 | 4
CCCS(=O)(=O)c1c(S(=O)(=O)CCC)c2cc(CC)ccn2c1C(=O)c1ccc(Cl)cc1 | -8 | nt | 13 | 4 | 2
COc1ccc(OC)c(C2=C/C(=C/c3ccccn3)C(=O)O2)c1 | -14 | -28 | -56* | -10 | 189*
COc1c(O)cc2c(c1O)[C@@H]1O[C@H](CO)[C@@H](O)[C@H](O)[C@H]1OC2=O | 1 | 9 | -2 | -3 | 7
c1ccc(-c2nnc(CN3CCN(C(c4ccccc4)c4ccccc4)CC3)o2)cc1 | -10 | -56* | 3 | 2 | 6
CCCN(C(=O)C1CCN(S(=O)(=O)c2c(C)noc2/C=C/c2ccc(C)cc2)CC1)c1ccccc1F | -1 | nt | -28 | -3 | 3
COc1ccc(N)c2c1C(=O)c1ccccc1C2=O | -15 | ? | -2 | 4 | 3
Cc1ccc(-c2n[nH]c3c2C(c2cccs2)N(c2ccc(Cl)cc2)C3=O)cc1 (centres undefined) | 4 | nt | 9 | 3 | 16
COc1cc2nc(N3CCN(C(=O)C4COc5ccccc5O4)CC3)nc(N)c2cc1OC (centres undefined) | 17 | 63 | 12 | -4 | 2
CCOc1ccc(N2CC(c3nc4ccccc4n3Cc3cccc(C)c3)CC2=O)cc1 (centres undefined) | 5 | nt | 0 | 2 | 5
CC(C)c1ccc(NC(=O)C2CCCN2S(=O)(=O)c2ccc3nc(-c4ccccc4)[nH]c3c2)cc1 (centres undefined) | 9 | nt | 8 | -3 | 3
COc1ccc(OC)c(C(=O)CSc2nnc(-c3cccs3)n2C)c1 | 5 | 18 | 3 | 2 | 27
Cc1ccc(C(=O)OCC(=O)Nc2cc(S(=O)(=O)N3CCOCC3)ccc2C)cc1 | -3 | 4 | 3 | -5 | 2
CCOC(=O)CSC1=C(C#N)C(=O)NC(c2ccc(OC)cc2)S1 (centres undefined) | -4 | -58* | nt | -1 | -1
COc1ccc(-n2c3c(c(=O)[nH]c2=O)C(NC(C)=O)(C(F)(F)F)C(=O)N3)cc1 (centres undefined) | -4 | 1 | -54*! | -3 | 2
CCCC(=O)N1CCc2cc(OC)c(OC)cc2C1COc1ccc2c(C)cc(=O)oc2c1 (centres undefined) | 3 | nt | -1 | 2 | 0
CC(=O)c1c(C)[nH]c(C(=O)OCC(=O)c2ccc(C)s2)c1C | 44* | -3 | -11 | -7 | 4
O=S(=O)(c1ccc(Cl)cc1)N1CCN(c2nc(-c3ccc(F)cc3)nc3cc(Cl)ccc23)CC1 | nt | nt | 5 | 5 | 1
Cc1cccc(OCc2ccc(-c3nc(C#N)c(NCCN(C)C)o3)o2)c1 | 3 | nt | -18 | 3 | 102*
CCOc1ccc(OCCN(C)Cc2ccccc2)cc1 | -4 | -83* | 0 | 0 | 0
CCSc1nnc(NC(=O)c2cnccn2)s1 | -10 | -136* | -21 | -3 | 0
Cc1ccccc1CNC(=O)c1ccc2nc(SCc3ccc(F)cc3)n(C)c2c1 | -19 | nt | -5 | -4 | 13
SMILES | D3 ag | DRD3 antagonist | D1 antag | D1 PAM | D1 ag
CSc1ccc(CN2CCC(C)(Oc3ccc(F)cc3)C2)cc1 (centres undefined) | -11 | -112* | nt | nt | nt
O=S(=O)(c1ccc(Br)s1)N1CCN(c2cccc(C(F)(F)F)c2)CC1 | -16 | nt | -9 | 1 | 22
O=C(O)Cn1c2ccccc2c2n[nH]c(=S)nc21 | 5 | -12 | -33* | -6 | 0
CCC(=O)N1Cc2cc(C(=O)Nc3nccs3)nc(-c3cccc(-c4ccccc4OC)c3)c2[C@H]1CCO | 61* | 7 | nt | nt | nt
COc1ccc(-c2cc3c(=O)n(CC(=O)Nc4cc(C)ccc4C)ccn3n2)cc1 | -10 | nt | 13 | 2 | 0
O=C1C(Cl)=C(N2CCOCC2)C(=O)N1CCc1ccccc1 | 2 | -28 | -6 | -1 | -3
CSc1cccc(N2C(=O)N(CC(=O)NCc3ccccc3Cl)c3ccccc3S2(=O)=O)c1 | 4 | nt | 10 | -3 | 4
CCc1c(C2(O)CCCCC2)[nH]c2cnccc12 | -7 | -53* | nt | 0 | 6
CCOC(=O)c1c(C(C)(C)C)oc2ccc(O)cc12 | -2 | 25 | -1 | 3 | 88*
COc1ccc(Cn2c(C(=O)O)c(CNCC(C)c3ccccc3)c3ccc(OC)cc32)cc1 (centres undefined) | 5 | nt | -5 | -5 | 1
CN(C)CCCNC(=O)N1c2ccccc2C=Cc2ccccc21 | -9 | -52* | -7 | -7 | 1
CCc1nn(CC(=O)NCCCN2CCN(C)CC2)c(=O)c2cc3sccc3n12 | -12 | -7 | 2 | 9 | 3
CCOc1ccc(CNCc2c(C(=O)O)c(C)n(Cc3c(F)cccc3Cl)c2C)cc1OC | -5 | nt | -9 | -2 | -2
O=C1CCC2CN3CCc4c([nH]c5ccccc45)C3CC2C1 (centres undefined) | -12 | -90* | nt | nt | nt
Cc1ccc(S(=O)(=O)c2c(N)n(Cc3ccco3)c3nc4ccccc4nc23)cc1C | 0 | 22 | 2 | -4 | 92*
CCOC(=O)c1nn(-c2ccc(C)cc2)c(=O)cc1OCC(=O)Nc1cc(C)ccc1OC | -38 | -13 | -42* | -6 | 5
COc1ccccc1N(CC(=O)NCCSc1ccccc1)S(=O)(=O)c1ccc(C)cc1 | 3 | nt | -17 | 1 | 31*
COc1ccccc1N1CCN(S(=O)(=O)c2ccc(F)cc2)CC1 | 0 | -18 | 15 | 1 | 13
Cc1ccc2nc3c(c(N)c2c1)CCN3C | -15 | ? | -1 | 0 | 7
CC(C)NC(=O)Nc1nnc([C@@H]2C[C@H](O)[C@@H](CO)O2)s1 | 38* | -20 | nt | nt | nt
Cc1cccc(CN2C(=O)c3ccccc3Sc3ccc(C(=O)NCc4cccs4)cc32)c1 | -12 | nt | 17 | -1 | 5
COCCOC(=O)c1[nH]c2c(c1C)C(=O)CC(c1ccc(F)cc1)C2 (centres undefined) | 4 | -3 | -7 | -6 | 64*
CCCCCCCCCCCCCCCC[N+](C)(C)CCN(Cc1ccc(OC)cc1)c1ncccn1 | -76 | -55* | 26 | 0 | 9
CSc1nc2cc(S(=O)(=O)N3CCCCC3)ccc2s1 | -8 | -16 | -31* | 0 | 0
CC(C)N=C(NC#N)SCC(=O)NC(C)(C)C | -1 | 8 | 10 | -5 | 2
